Measurements published in PubChem BioAssay (NCATS).
Unmarked numbers belong to inactive results. Calls of active or inactive are those of the source. How the calls were made is not given here. Numbered stars: 1 amine (or outer) side, 2 acyl side, 3 side chain; on linkers, the order of the positions; unused ones are H or OH. Bridge positions count the residues as written; N and C are the ends. Square brackets hold non-standard residues; d marks the D form. Peptide text beside a SMILES is read from it. I, II: the chains in the order shown. ξ: configuration not given here. Actinocin(9to1) = Cc1c2oc3c(C)ccc(C(=O)[*:1])c3nc-2c(C(=O)[*:2])c(N)c1=O; ξNMeV = CNC(C(=O)O)C(C)C; ξV = CC(C)C(N)C(=O)O; Sar = CNCC(=O)O

Legend:
[1] = Immunotoxin (HA22) sensitization/mitigation study. Vehicle arm (PBS) (AID 1159510)
[2] = Immunotoxin (SS1P) sensitization/mitigation study. Vehicle arm (DMEM) (AID 1159513)
Potency means the concentration at half of the fitted maximal effect.

Row | Structure (SMILES) | Potency [1] | Potency [2]
1 | NC(=O)Nc1cc(-c2ccc(CN3CCOCC3)c(F)c2)sc1C(=O)N[C@H]1CCCNC1 | 0.0418 µM (active) | 0.209 µM (active)
2 | CC(C)(C)COc1ccc(-n2cc(C(=O)O)cn2)cc1C#N | 18.7 µM (active) | inactive
3 | Nc1nccc(Oc2ccc(NC(=O)c3c[nH]cc(-c4ccc(F)cc4)c3=O)cc2F)c1Cl | 23.5 µM (active) | 
4 | N#CC[C@H](C1CCCC1)n1cc(-c2ncnc3[nH]ccc23)cn1 | 23.5 µM (active) | 
5 | OC[C@H]1O[C@@H](n2cnc3c2NC=NC[C@@H]3O)C[C@H]1O | inactive | inactive
6 | CO[C@@H]1[C@H](N(C)C(=O)c2ccccc2)C[C@H]2O[C@]1(C)n1c3ccccc3c3c4c(c5c6ccccc6n2c5c31)C(=O)NC4 | 0.469 µM (active) | 1.05 µM (active)
7 | COc1cccc2c1CCCC2CCCN1CCN(C2CCCCC2)CC1 (stereo not given) | 16.6 µM (active) | 7.43 µM (active)
8 | NC(=O)c1c(OCc2c(F)cc(Br)cc2F)nsc1NC(=O)NCCCCN1CCCC1 | 23.5 µM (active) | 
9 | CNC(=O)c1cc(Oc2ccc(NC(=O)Nc3ccc(Cl)c(C(F)(F)F)c3)c(F)c2)ccn1 | 20.9 µM (active) | 26.4 µM (active)
10 | COc1ccc2c(c1)CC[C@@H](CN(C)CC(=O)O)[C@H]2c1ccccc1 | inactive | inactive
11 | O=C1C(Cl)=C(NCCN2CCOCC2)C(=O)c2ncccc21 | 2.35 µM (active) | 14.8 µM (active)
12 | Cc1c2oc3c(C)ccc(C(=O)N[C@@H]4C(=O)NC(C(C)C)C(=O)N5CCC[C@H]5C(=O)N(C)CC(=O)N(C)C(C(C)C)C(=O)O[C@@H]4C)c3nc-2c(C(=O)N[C@@H]2C(=O)NC(C(C)C)C(=O)N3CCC[C@H]3C(=O)N(C)CC(=O)N(C)C(C(C)C)C(=O)O[C@@H]2C)c(N)c1=O (stereo not given in full) (I: T[ξV]P[Sar][ξNMeV] / II: T[ξV]P[Sar][ξNMeV]; ester I:1-I:C, II:1-II:C; linker I:N-II:N via Actinocin(9to1)) | 0.0332 µM [activator] (active) | 0.003 µM (active)
13 | CCOC(=O)[C@@H](N)CCC(=O)N[C@@H](CSCc1ccccc1)C(=O)N[C@@H](C(=O)OCC)c1ccccc1 | 23.5 µM (active) | inactive
14 | Oc1cccc(-c2nc(N3CCOCC3)c3oc4ncccc4c3n2)c1 | 0.264 µM (active) | 0.0935 µM (active)
15 | COc1ccc(-c2oc3cc(OC)ccc3c2C(=O)c2ccc(C#N)cc2)cc1 | inactive | inactive
16 | O=C(Nc1cccc(Cl)c1)Nc1ncc(CCNc2ncnc3ccsc23)s1 | 29.6 µM (active) | 
17 | COC(=O)[C@]12CCC(C)(C)C[C@@H]1[C@@H]1C(=O)C=C3[C@@]4(C)C=C(C#N)C(=O)C(C)(C)[C@@H]4CC[C@@]3(C)[C@]1(C)CC2 | 0.526 µM (active) | 0.833 µM (active)
18 | CN([C@@H](Cc1ccc(OS(=O)(=O)c2cccc3cnccc23)cc1)C(=O)N1CCN(c2ccccc2)CC1)S(=O)(=O)c1cccc2cnccc12 | inactive | inactive
19 | CC[C@H](Nc1ncnc2nc[nH]c12)c1nc2cccc(F)c2c(=O)n1-c1ccccc1 | 20.9 µM (active) | 
20 | CN1C(=O)C(Cc2c[nH]c3ccccc23)NC1=S (stereo not given) | inactive | inactive
